We go through 12 compounds from PubChem BioAssay (NCI).

This test deals with HL-60(TB) leukemia. As to the kind of experiment: NCI-60 one-dose screen, 48 h (100 = growth as untreated, 0 = no growth, -100 = all killed). To be noted: 10 µM unless noted.

The panel holds about 83,000 compounds, 20% with a hit somewhere; the sample as a whole holds those more often.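 Growth was measured after 48 h exposure to one concentration of compound in 96-well plates. Values under 10 count as active.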 Values without a mark were called inactive. Calls of active or inactive are those of the source.

Regarding `CC(=O)c1c(C)c2cnc(Nc3ccc(N4CCNCC4)cn3)nc2n(C2CCCC2)c1=O`, the growth was 21.8%.

Consider `Cc1cc(OC(=O)c2ccc([N+](=O)[O-])cc2)nc2[nH]c(=O)sc12`, for which the growth was 99.5%.

Take `CC(O)c1nc2c(c(=O)n(C)c(=O)n2C)n1C` (configuration not stated): the growth is 100%.

As to `O=C1Nc2ccccc2/C1=C\c1nc(C2CCN(S(=O)(=O)c3ccc(F)cc3)CC2)n2ccccc12`, the growth was 92.3%.

Turning to `ClCCn1cnc2c(SCc3ccccc3Cl)ncnc21`, the growth was 8.38% (active).

Turning to `CC1(c2ccccc2O)NN=C(/N=C/c2cccc([N+](=O)[O-])c2)N1C(Cc1c[nH]c2ccccc12)C(=O)O` (configuration not stated), the growth is 120%.

Regarding `NS(=O)(=O)c1ccc(CCN2C(=O)/C(=C\c3ccccc3)C=C2c2ccc(Cl)cc2)cc1`, the growth is 104%.

Turning to `CCCCN(CCCC)CCc1c(C)cc(C)c(CCN(CCCC)CCCC)c1O`, the growth was 7.15% (active).

For the compound `O=C1/C(=C\c2ccc3nccnc3c2)SC(=S)N1CCc1ccc(O)cc1`, the growth was 75.6%.

Turning to `CC(C)OC1OC(OC(C)C)C(OC(C)C)OC1OC(C)C` (configuration not stated), the growth was 87.2%.

Consider `C/C(=N\Nc1cc(C)c2ccccc2n1)c1ccccn1`, for which the growth is -47.1% (active).

In the case of `C=C(C)[C@@H]1CC[C@]2(C(=O)O)CC[C@]3(C)[C@H](CC[C@@H]4[C@@]5(C)C[C@@H](Cc6cn(CCO[C@@H]7O[C@H](COC(C)=O)[C@H](OC(C)=O)[C@H](OC(C)=O)[C@H]7OC(C)=O)nn6)[C@H](O)C(C)(C)[C@@H]5CC[C@]43C)[C@@H]12`, the growth was 37.9%.
